# Source: PubChem BioAssay (NCI)
# Compounds without any hit were thinned out: in the full panel of roughly 79,000, 15% have a hit. Unmarked numbers belong to inactive results. Active and inactive are the calls of the source. No stated cut-off is given here; in the data, active means growth inhibition above about 70%; inactive means the rest.
# Assays:
# [1] = NCI Yeast Anticancer Drug Screen. Data for the rad50 strain (AID 155);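 further: 0% = growth of vehicle-only cultures of the same strain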; conditions: S. cerevisiae rad50 strain growth inhibition; at 50.0 µM; active compounds read high
# How it was run: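 Readout: growth inhibition relative to vehicle-treated cultures. Compound exposure was carried out in a genetically defined yeast strain deficient in DNA damage repair.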
# [2] = NCI Yeast Anticancer Drug Screen. Data for the mec2-1 strain (AID 157); conditions: S. cerevisiae mec2-1 strain, at 50.0 µM, active compounds read high
# How it was run: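 Yeast mec2-1 mutant treated with compound. Readout: growth inhibition vs vehicle controls.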
# [3] = NCI Yeast Anticancer Drug Screen. Data for the sgs1 mgt1 strain (AID 161);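 further: 0% = growth of cultures given vehicle only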; conditions: S. cerevisiae sgs1 mgt1 strain, at 50.0 µM, active compounds read high
# How it was run: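 Read-out: growth inhibition vs vehicle controls. Cells: mutant yeast strain deficient in DNA damage repair.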
# [4] = NCI Yeast Anticancer Drug Screen. Data for the cln2 rad14 strain (AID 165);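 further: 0% = growth equal to vehicle treated cultures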; conditions: S. cerevisiae cln2 rad14 strain, at 50.0 µM, active compounds read high
# How it was run: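 cln2 rad14 yeast strain; compound exposure; growth inhibition read vs vehicle controls.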
# [5] = NCI Yeast Anticancer Drug Screen. Data for the bub3 strain (AID 167); conditions: S. cerevisiae bub3 mutant strain, at 50.0 µM, active compounds read high
# How it was run: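 Readout: yeast growth inhibition, expressed relative to vehicle-only wells. The test organism is a mutant strain from a panel with lesions in DNA repair or checkpoint genes.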
# [6] = NCI Yeast Anticancer Drug Screen. Data for the mlh1 rad18 strain (AID 175); conditions: S. cerevisiae mlh1 rad18 strain growth inhibition; at 50.0 µM; active compounds read high
# How it was run: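 Yeast w/ defined DNA-repair lesions; compound exposure; growth vs vehicle controls → % inhibition.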
SMILES,growth inhibition [1],growth inhibition [2],growth inhibition [3],growth inhibition [4],growth inhibition [5],growth inhibition [6]
CC(=O)Nc1ccc(C(=O)NN2C(=O)C(Cl)C2c2ccc([N+](=O)[O-])cc2)cc1 (stereo unspecified),-0.05%,19.6%,-2.05%,1.45%,-24.4%,8.3%
O=[N+]([O-])c1ccc(-c2csc(N=Nc3c(O)[nH]c4ccccc34)n2)cc1,-31.2%,-20.2%,-22.4%,-16.7%,-31.4%,-46.4%
N=C(N)SCCSC(=N)N,-13.5%,-8.4%,-30.6%,9.7%,-16.4%,12.9%
CCOC(=O)C(Cc1ccc([N+](=O)[O-])cc1)(Cc1ccc([N+](=O)[O-])cc1)C(=O)OCC,-8.9%,-0.75%,-15.3%,-8.95%,-25.6%,-17.2%
c1ccc(CCCCc2ccc(CCCCc3ccccc3)cc2)cc1,12.2%,-3.55%,-2.45%,-6.35%,-2.2%,6.1%
CCC(O)(Cc1ccccc1)C(C(=O)O)c1ccccc1 (stereo unspecified),-32%,-31.1%,4.6%,4.9%,-28.1%,-26%
Cc1ccc(NC(=NCCCN(C)C)C(c2ccccc2)c2ccccc2)cc1,-2.7%,-0.25%,-5.4%,0.4%,11.4%,13.4%
CCC[C@H]1C(=O)N=C(N)N1C(=O)OCc1ccccc1,0.9%,2.9%,-5.5%,-28.3%,-3.3%,-7%
COc1cccc(C2N(Cc3ccccc3OC)CCCN2Cc2ccccc2OC)c1,8.15%,11.8%,29.5%,21.8%,-5.8%,8%
ClCCCCCCCCCCl,28.6%,-17.4%,-12.7%,-9%,-13.2%,2.15%
c1ccc(CNC2CC3CCC2C3)cc1 (stereo unspecified),-17.6%,-5.5%,-10.8%,-5.15%,-16.4%,-1.3%
O=C(NC1CCCCC1)OC/C=C\c1ccccc1,7.2%,-12.7%,-7.8%,-6.95%,12.3%,3.8%
CCC(=O)OC1(C(=O)OC)CCN(C)CC1,9.5%,2.95%,-0.9%,15.2%,17.8%,10.4%
NC(=S)N/N=C/C1=C(Cl)c2ccccc2C1,7.45%,6.5%,1.15%,-4.45%,-2.55%,13.2%
COc1cccc(N2C(=O)C3c4[nH]c5ccccc5c4C4CCCC4C3C2=O)c1 (stereo unspecified),-36.5%,-47.4%,-20.8%,-8.15%,-50%,-22.4%
CC(C)CCNCCCCCCl,62.5%,37.3%,36.7%,36.6%,26.8%,67.1%
CCCCNC(C(=O)c1ccc(N(C)C)cc1)c1ccccc1 (stereo unspecified),3.7%,-10.6%,-3.1%,-8.15%,2.95%,-13.9%
COC1=CC(=O)C(Cc2ccc3c(c2)OCO3)=CC1=O,13.2%,24.6%,15.7%,-9.45%,3.1%,34.5%
CCOC(=O)c1[nH]cnc1N,-17.1%,11.1%,-2.55%,-46.1%,1.15%,-3.65%
N#CCC(=O)NCCc1ccccn1,-6.75%,-3.7%,-13.8%,-44.6%,10.2%,-9.05%
COc1cc(OC)cc(C2OC(N)=C(O)C2=O)c1 (stereo unspecified),9.65%,4.25%,13%,14.9%,2.35%,19.3%

SMILES,growth inhibition [1],growth inhibition [2],growth inhibition [3],growth inhibition [4],growth inhibition [5],growth inhibition [6]
O=C(O)CCC(=O)Nc1ccc(S(=O)(=O)Nc2nccs2)cc1,-18%,-36.2%,-16.5%,-17.9%,-18.3%,-14.6%
Cc1[nH]c2ccc(C(=O)NN)cc2c1CC(=O)NN,12.2%,8.45%,14.8%,-23.1%,6.55%,25.1%
C(=N\Nc1nc2ccccc2s1)/c1cccs1,16.9%,33%,23.6%,16.1%,36.4%,29.4%
CC(C)(C)c1ccc(C(=O)O)c(O)c1.CC(C)(C)c1ccc(C(=O)O)c(O)c1.[Cu],24.6%,15.1%,43.4%,47.6%,2.75%,37.1%
CC(=O)Nc1ccc(-c2nnc(SCC(=O)Nc3ccccc3C)o2)cc1,-6.55%,-5.25%,-19.9%,4.65%,-8.55%,-18.1%
CCSC(C(OC(C)=O)C(OC(C)=O)C(COC(C)=O)OC(C)=O)n1cnc2c(=S)nc[nH]c21 (stereo unspecified),6.75%,-0.45%,9.35%,18.8%,-1.55%,1.7%
CCOC(OCC)c1ccccc1OC,1.85%,1.05%,4.95%,-15.1%,3.6%,-1.1%
O=C(O)c1ccc(O)c(C(=O)O)c1,12%,11%,20.6%,-14.7%,-6.15%,16.8%
CN(C)c1ccc(/C=C(\C#N)c2nc(-c3cc4ccccc4oc3=O)cs2)cc1,-2.45%,-13.6%,-23%,-4.3%,-35.7%,-63.2%
N#CC1(c2ccc(Cl)cc2)CCC1,11.7%,6.15%,19.8%,19.9%,27.5%,8.6%
NC(=O)NC(=O)OCCOC(=O)NC(N)=O,-28.4%,-11.7%,-13.3%,-16.7%,-8.85%,-13.2%
COC1=C2CC(C)CC(OC)C(OC(C)=O)C(C)/C=C(\C)C(OC(N)=O)C(OC)/C=C\C=C(/C)C(=O)NC(=CC1=O)C2=O (stereo unspecified),90% (active),91% (active),92.2% (active),87.2% (active),90.7% (active),89.4% (active)
CC(=O)Nc1cc(F)c2c(c1F)Cc1cc(F)ccc1-2,15.1%,21.9%,11.7%,-63.4%,5.15%,7.95%
COc1ccc(C(C#N)C(=O)CCC(=O)C(C#N)c2ccc(OC)c(OC)c2)cc1OC (stereo unspecified),28.3%,2.9%,-8.65%,-15.3%,-2.8%,26.8%
c1ccc2c(c1)Cc1ccc3ccccc3c1-2,56%,28.7%,34.4%,35.8%,64.3%,35.1%
CCOC(=O)c1cnc(NCCCCCCNc2ncc(C(=O)OCC)c(=O)[nH]2)[nH]c1=O,29.7%,-1.5%,-3.65%,-6.8%,-3.1%,21.7%
CCCC(C)NC(=O)c1ccc(OCC)cc1 (stereo unspecified),-12.6%,-3%,-4.95%,-44%,-12.3%,-3.85%
O=C(NNC(=O)C(Oc1ccccc1)c1ccccc1)C(Cl)Cl (stereo unspecified),-9.5%,4.55%,0.55%,-2.45%,10.3%,5.9%
O=C(SCc1ccccc1)C(O)c1ccccc1 (stereo unspecified),1.95%,6.9%,15.7%,-24.6%,19.3%,5.2%
O=[N+]([O-])c1ccc(Oc2ccccc2-c2ccccc2)c([N+](=O)[O-])c1,-2%,-3.7%,11.6%,-73.7%,8.2%,14.4%
